# Reference: ChEMBL document CHEMBL4513146, “CO-ADD screening of Karazin Kharkiv National University (Ukraine) compounds”
# Potency and affinity values are given separately.
# Columns and labels:
# Staphylococcus aureus = conditions: Concentration 32 ug.mL-1;; ASSAY_TEST Inhibition of Bacterial Growth; detection method Absorption (OD600); MEDIA CAMHB; plate type 384well; NBS; CORNING #3640; time 18 hr
# Escherichia coli = conditions: Concentration 32 ug.mL-1;; ASSAY_TEST Inhibition of Bacterial Growth; detection method Absorption (OD600); MEDIA CAMHB; plate type 384well; NBS; CORNING #3640; time 18 hr
compound,measurement,setting,value
CC(=O)c1ccc(NC(=O)Cn2nc3c4cc(-c5ccc(Cl)cc5)nn4ccn3c2=O)cc1,Inhibition,Staphylococcus aureus,8.4%
same,Inhibition,Escherichia coli,0.52%
COc1ccc(CN(c2ccc(F)cc2)S(=O)(=O)c2ccc3nnc(C)n3c2)cc1F,Inhibition,Staphylococcus aureus,-10.32%
same,Inhibition,Escherichia coli,-13.96%
COc1cc(NC(=O)Cn2nc3ccc(SC(C)C)nn3c2=O)cc(OC)c1,Inhibition,Staphylococcus aureus,-7.38%
same,Inhibition,Escherichia coli,-2.23%
O=c1c2sccc2n2c(=O)n(Cc3ccc(Br)cc3)nc2n1Cc1cccs1,Inhibition,Staphylococcus aureus,-10.81%
same,Inhibition,Escherichia coli,-9.69%
Cc1cccc(NC(=O)Cn2nc3c4cc(-c5ccc(Cl)cc5)nn4ccn3c2=O)c1,Inhibition,Staphylococcus aureus,3.19%
same,Inhibition,Escherichia coli,-7.53%
Cc1ccc(-n2ccn3c(=O)n(Cc4ccc(Cl)cc4)nc3c2=O)cc1C,Inhibition,Staphylococcus aureus,0.27%
same,Inhibition,Escherichia coli,-1.91%
COc1ccc(NC(=O)Cn2nc3ccc(-c4ccccc4)nn3c2=O)cc1OC,Inhibition,Staphylococcus aureus,0.84%
same,Inhibition,Escherichia coli,-8.27%
COCCCNC(=O)CSc1nnc2c(=O)n(Cc3ccccc3F)ccn12,Inhibition,Staphylococcus aureus,-1.95%
same,Inhibition,Escherichia coli,0.71%
O=C(CSc1nc2ccccc2n2cnnc12)Nc1ccc2c(c1)OCCO2,Inhibition,Staphylococcus aureus,6.86%
same,Inhibition,Escherichia coli,5.63%
CCOc1ccc(NC(=O)Cn2nc3c(N4CCCC(C)C4)nccn3c2=O)cc1 (stereo not drawn),Inhibition,Staphylococcus aureus,4.96%
same,Inhibition,Escherichia coli,-4.53%
Cc1nnc2ccc(S(=O)(=O)N(Cc3ccc(F)cc3)c3ccc(Cl)cc3)cn12,Inhibition,Staphylococcus aureus,3.43%
same,Inhibition,Escherichia coli,-7.02%
CSc1cccc(NC(=O)Cn2nc3c(N4CCCC(C)C4)nccn3c2=O)c1 (stereo not drawn),Inhibition,Staphylococcus aureus,-21.6%
same,Inhibition,Escherichia coli,-14.98%
Cc1cccc(NC(=O)CSc2nnc3c4cc(-c5ccccc5)nn4ccn23)c1C,Inhibition,Staphylococcus aureus,-15.85%
same,Inhibition,Escherichia coli,-6.36%
Cc1ccc(NC(=O)Cn2nc3c(Oc4ccccc4Cl)nccn3c2=O)cc1F,Inhibition,Staphylococcus aureus,7.48%
same,Inhibition,Escherichia coli,-2.62%
O=C(Cn1nc2c3c4c(sc3ncn2c1=O)CCCC4)NCc1ccc(F)cc1,Inhibition,Staphylococcus aureus,8.69%
same,Inhibition,Escherichia coli,-4.83%
COCCCNC(=O)CSc1nnc2c(=O)n(Cc3ccc(F)cc3)ccn12,Inhibition,Staphylococcus aureus,10.54%
same,Inhibition,Escherichia coli,-1.15%
Cc1nnc2c(=O)n(CC(=O)Nc3ccc(F)cc3)c3ccccc3n12,Inhibition,Staphylococcus aureus,15.51%
same,Inhibition,Escherichia coli,1.65%
Cc1ccc(Cn2c(=O)c3ccc(C(=O)NC4CCCC4)cc3n3c(=O)n(CC#N)nc23)cc1,Inhibition,Staphylococcus aureus,2.21%
same,Inhibition,Escherichia coli,1.56%
Cc1ccc(-c2ccc3nn(CC(=O)Nc4ccc(Cl)cc4F)c(=O)n3n2)cc1,Inhibition,Staphylococcus aureus,8.27%
same,Inhibition,Escherichia coli,-2.22%
CC(C)CCNC(=O)CSc1nnc2c3cc(-c4ccccc4)nn3ccn12,Inhibition,Staphylococcus aureus,4.29%
same,Inhibition,Escherichia coli,0.66%
Cc1ccc(NC(=O)Cn2c(=O)c3nnc(C(C)C)n3c3ccccc32)cc1,Inhibition,Staphylococcus aureus,-2.26%
same,Inhibition,Escherichia coli,0.43%
C=Cc1ccc(CN(c2cccc(Cl)c2)S(=O)(=O)c2cccn3c(C)nnc23)cc1,Inhibition,Staphylococcus aureus,-18.32%
same,Inhibition,Escherichia coli,-14.37%
COc1ccc(CNC(=O)Cn2nc3c(N4CCN(c5ccccc5)CC4)nccn3c2=O)cc1,Inhibition,Staphylococcus aureus,21.01%
same,Inhibition,Escherichia coli,2.9%
O=c1c2sccc2n2c(=O)n(Cc3ccc(Cl)cc3)nc2n1Cc1cccs1,Inhibition,Staphylococcus aureus,-8.27%
same,Inhibition,Escherichia coli,-9.25%
Cc1ccc(-n2ccn3c(SCC#N)nnc3c2=O)cc1C,Inhibition,Staphylococcus aureus,11.84%
same,Inhibition,Escherichia coli,-4.03%
CCCc1ccc(S(=O)(=O)Nc2ccc3nncn3n2)cc1,Inhibition,Staphylococcus aureus,16.11%
same,Inhibition,Escherichia coli,2.74%
CCC(C)NC(=O)Cn1nc2n(Cc3cccs3)c(=O)c3sccc3n2c1=O (stereo not drawn),Inhibition,Staphylococcus aureus,3.01%
same,Inhibition,Escherichia coli,-5.74%
O=c1c2sccc2n2c(=O)n(Cc3cccc(Cl)c3)nc2n1CCc1ccccc1,Inhibition,Staphylococcus aureus,10.13%
same,Inhibition,Escherichia coli,1.01%
O=C(Cn1nc2c3cc(-c4ccc(F)cc4)nn3ccn2c1=O)Nc1ccccc1,Inhibition,Staphylococcus aureus,-11.01%
same,Inhibition,Escherichia coli,-1.34%
Cc1ccc(C)c(Cn2nc3n(CCC(C)C)c(=O)c4sccc4n3c2=O)c1,Inhibition,Staphylococcus aureus,8.96%
same,Inhibition,Escherichia coli,1.02%
COc1ccc(C)cc1NC(=O)Cn1nc2c(N3CCSCC3)nc3ccccc3n2c1=O,Inhibition,Staphylococcus aureus,9.36%
same,Inhibition,Escherichia coli,0.1%
COc1ccc(CNC(=O)Cn2nc3c4cc(-c5ccc(OC)cc5)nn4ccn3c2=O)cc1,Inhibition,Staphylococcus aureus,-1.74%
same,Inhibition,Escherichia coli,-1.87%
O=C(CSc1nnc2c(=O)n(-c3ccccc3)ccn12)NCc1ccc(Cl)cc1,Inhibition,Staphylococcus aureus,9.66%
same,Inhibition,Escherichia coli,-0.23%
CC(C)NC(=O)CCn1c(=O)c2ccccc2n2c(=O)n(CC#N)nc12,Inhibition,Staphylococcus aureus,-1.98%
same,Inhibition,Escherichia coli,0.48%
Cc1cc(C)cc(NC(=O)Cn2nc3ccc(SCc4ccc(Cl)cc4)nn3c2=O)c1,Inhibition,Staphylococcus aureus,-7.67%
same,Inhibition,Escherichia coli,-11.38%
COc1cccc(-n2ccn3c(SCC(=O)NCc4ccc(C)cc4)nnc3c2=O)c1,Inhibition,Staphylococcus aureus,-1.77%
same,Inhibition,Escherichia coli,2.15%
Cc1ccc(NC(=O)Cn2nc3c(Oc4ccccc4)nccn3c2=O)c(Br)c1,Inhibition,Staphylococcus aureus,1.04%
same,Inhibition,Escherichia coli,-7.68%
COc1ccc(Cl)cc1NC(=O)Cn1nc2c(Sc3ccc(C)cc3C)nccn2c1=O,Inhibition,Staphylococcus aureus,-3.15%
same,Inhibition,Escherichia coli,-8.38%
COc1ccc(CNC(=O)Cn2nc3c(N4CCOCC4)nccn3c2=O)cc1,Inhibition,Staphylococcus aureus,22.13%
same,Inhibition,Escherichia coli,3.1%
O=C(Cn1nc2c(Sc3cccc(F)c3)nccn2c1=O)Nc1cccc(Br)c1,Inhibition,Staphylococcus aureus,3.89%
same,Inhibition,Escherichia coli,0.56%
Cc1ccc(NC(=O)CSc2nnc3n(CC4CCCO4)c(=O)c4sccc4n23)cc1F (stereo not drawn),Inhibition,Staphylococcus aureus,4.36%
same,Inhibition,Escherichia coli,-6.16%
Cc1cc2nn(CC(=O)NC(C)C)c(=O)n2c(-c2ccc(C(F)(F)F)cc2)n1,Inhibition,Staphylococcus aureus,-8.3%
same,Inhibition,Escherichia coli,1.53%
COc1ccc(NC(=O)Cn2c(=O)c3nnc(C)n3c3ccccc32)cc1Cl,Inhibition,Staphylococcus aureus,14.24%
same,Inhibition,Escherichia coli,3.26%
CCc1nnc2ccc(S(=O)(=O)N(Cc3ccc(F)cc3)c3ccc(OC)cc3)cn12,Inhibition,Staphylococcus aureus,6.39%
same,Inhibition,Escherichia coli,-3.2%
CCCCN(CC)C(=O)CSc1nnc2c(=O)n(Cc3ccccc3F)ccn12,Inhibition,Staphylococcus aureus,1.71%
same,Inhibition,Escherichia coli,-7.34%
Cc1nnc2c(SCC(=O)N3CCN(c4ccccc4F)CC3)nc3ccccc3n12,Inhibition,Staphylococcus aureus,19.81%
same,Inhibition,Escherichia coli,5.15%
CC(=O)c1ccc(NC(=O)Cn2nc3ccc(-c4ccccc4)nn3c2=O)cc1,Inhibition,Staphylococcus aureus,7.56%
same,Inhibition,Escherichia coli,-5.17%
O=C(Cn1nc2ccc(-c3ccccc3)nn2c1=O)Nc1ccc(F)c(Cl)c1,Inhibition,Staphylococcus aureus,7.52%
same,Inhibition,Escherichia coli,-1.06%
O=C(Cn1nc2c(SC3CCCCC3)nccn2c1=O)Nc1cccc(Cl)c1,Inhibition,Staphylococcus aureus,-15.22%
same,Inhibition,Escherichia coli,-17.9%
